Source: publication PMC5540273 (PLoS ONE, 2017)

What was measured:
Conditions in all cases: concentration: 1 μM, replicates: in singlicate; n = 1
[1] = system: TIE1
[2] = system: T1, TIE2
T1 construct: gene TEK

[3] = system: TLK1
[4] = system: TLK2
[5] = system: TNIK
[6] = system: TNK1
[7] = system: TNK2
[8] = system: TNNI3K
[9] = system: T2, TRKA
T2 construct: gene NTRK1

[10] = system: TRKB
[11] = system: T3, TRKC
T3 construct: gene NTRK3

[12] = system: TRPM6
[13] = system: TSSK1B
[14] = system: TSSK3
[15] = system: TTK
[16] = system: TXK
[17] = system: TYK2(JH1domain-catalytic)
[18] = system: TYK2(JH2domain-pseudokinase)
[19] = system: TYRO3
[20] = system: ULK1
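Note: KINOMEscan kinase panel screen.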

Structure (SMILES) | %Inh [1] [%] | %Inh [2] [%] | %Inh [3] [%] | %Inh [4] [%] | %Inh [5] [%] | %Inh [6] [%] | %Inh [7] [%] | %Inh [8] [%] | %Inh [9] [%] | %Inh [10] [%] | %Inh [11] [%] | %Inh [12] [%] | %Inh [13] [%] | %Inh [14] [%] | %Inh [15] [%] | %Inh [16] [%] | %Inh [17] [%] | %Inh [18] [%] | %Inh [19] [%] | %Inh [20] [%]
CCCc1ccc(S(=O)(=O)NC2CCN(c3ccnc(Nc4ccc(OC)cc4)n3)C2)cc1 (stereo not shown) [GSK1379737] | 34 | 0 | 0 | 0 | 0 | 0 | 11 | 6 | 0 | 23 | 36 | 0 | 0 | 5 | 0 | 6 | 53 | 46 | 0 | 99.6
Cc1ccc(NC(=O)c2cccc(C#N)c2)cc1-c1ccc(C(=O)Nc2ccncc2)cc1 [GSK1398463] | 11 | 21 | 0 | 0 | 13 | 16 | 21 | 29 | 0 | 0 | 7 | 0 | 0 | 0 | 43 | 0 | 8 | 13 | 0 | 42
O=C(CCO)NCCn1ccc2ncnc(Nc3ccc(Oc4cccc(C(F)(F)F)c4)c(Cl)c3)c21 | 0 | 0 | 0 | 0 | 0 | 0 | 0 | 0 | 0 | 0 | 0 | 0 | 0 | 2 | 0 | 0 | 0 | 0 | 0 | 0
COc1ccc(NC(=O)Nc2ccc(C)c(-c3ccc(C(=O)Nc4ccncc4)cc3)c2)cc1 [GSK1398475] | 0 | 0 | 19 | 0 | 0 | 0 | 17 | 17 | 0 | 0 | 0 | 0 | 10 | 0 | 0 | 0 | 0 | 5 | 0 | 0
Nc1nc(-c2ccc3c(N)n[nH]c3c2)cc(N2CCC[C@@H](C(=O)Nc3ccccc3)C2)n1.O=C(O)C(F)(F)F.O=C(O)C(F)(F)F [GSK2288359] | 0 | 0 | 15 | 10 | 0 | 0 | 1 | 5 | 0 | 0 | 0 | 34 | 0 | 24 | 0 | 8 | 18 | 1 | 0 | 9
NC(=O)c1sc(-n2cnc3ccccc32)cc1OCc1ccccc1F [GSK1024306] | 2 | 0 | 0 | 0 | 56 | 0 | 9 | 18 | 51 | 0 | 16 | 0 | 0 | 20 | 12 | 0 | 13 | 28 | 0 | 0
CCn1c(-c2ccncc2)nc2cnccc21 [SB-735216] | 0 | 12 | 0 | 0 | 0 | 1 | 13 | 0 | 27 | 41 | 36 | 22 | 8 | 0 | 0 | 21 | 0 | 0 | 26 | 17
COc1cc2ncnc(Nc3ccc(OCc4ccccc4Br)c(Cl)c3)c2cc1OC.Cl [GI261590] | 0 | 3 | 0 | 0 | 0 | 0 | 24 | 5 | 0 | 19 | 33 | 19 | 14 | 12 | 0 | 12 | 34 | 47 | 15 | 0
Fc1ccc(Nc2nccc(-c3c(-c4ccc(Cl)cc4)nn4ncccc34)n2)cc1F [GW829058] | 38 | 18 | 0 | 12 | 89 | 24 | 0 | 3 | 13 | 0 | 35 | 20 | 0 | 33 | 8 | 19 | 20 | 40 | 8 | 45
Nc1nc(-c2cccnc2)c(-c2ccnc3ccccc23)s1 [GW684083] | 6 | 0 | 0 | 0 | 81 | 0 | 18 | 0 | 59 | 39 | 25 | 14 | 0 | 9 | 0 | 0 | 41 | 62 | 0 | 5
O=C(Nc1n[nH]c2nc(-c3ccco3)c(Br)cc12)c1ccc(CN2CCCC2)cc1.O=C(O)[C@H](O)[C@@H](O)C(=O)O [SB-742352] | 0 | 0 | 3 | 0 | 14 | 38 | 0 | 12 | 18 | 0 | 0 | 0 | 0 | 0 | 0 | 2 | 0 | 0 | 0 | 13
